Results published in PubChem BioAssay (Tox21).
Inconclusive results are not listed. Where a call stands in place of a potency, no number is given. A structure can be active in one record and inactive in another. The source made the active and inactive calls. Unless noted, calls come from the whole dose curve.

Legend:
[1] = Nuclear factor erythroid 2-related factor 2/antioxidant responsive element (Nrf2/ARE) small molecule agonists: qHTS cell viability counter screen in human keratinocytes (AID 1919968; active = well fitted curve in the direction sought with a large enough effect in the repeat runs; an effect the other way counts as inactive or inconclusive; note: nearly all actives have a fitted effect of over 55% in size)
Method in brief: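 Cells of the KeratinoSens line were plated at 1,500 per well and left for 5 h before compound transfer from DMSO stocks. After a 23 h incubation (37 C, 5% CO2), CellTiter-Fluor was added. Signal was taken as fluorescence intensity 1 h later.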

[2] = biological target: Gonadotropin-releasing hormone receptor (Homo sapiens) (UniProt P30968); assay: Human gonadotropin-releasing hormone receptor (GnRHR) small molecule agonists, calcium flux assay in GnRHR-HEK293 cells (AID 1920063); note: nearly all actives have a fitted effect of over 35% in size
Method in brief: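 Compounds dissolved in DMSO are pin-transferred onto dye-loaded GnRHR-HEK293 cells, which were seeded 18 h before at 37 C/5% CO2. Calcium signal is read as fluorescence intensity at 1 s intervals for 3 min.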

[3] = biological target: KiSS-1 receptor (Homo sapiens) (UniProt Q969F8); assay: Human kisspeptin (KISS1R) small molecule agonists, calcium flux assay in KISS1R-HEK293 cells (AID 1920064; active = well fitted curve in the direction sought with a large enough effect in the repeat runs; an effect the other way counts as inactive or inconclusive)
Method in brief: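 Cell line: HEK293, stable human KISS1R. Dye loading 1 h at 37 C after 18 h culture. Read: kinetic fluorescence, 480/540 nm, 3 min at 1 s intervals.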

[4] = G protein-coupled receptor (GPCR) small molecule agonists, calcium flux assay: HEK293 wild type cell line counter screen (AID 1920065)
Method in brief: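 Tox21 10K compounds, 15 concentrations each in triplicate, pin-transferred in DMSO onto dye-loaded cells; kinetic read at 480/540 nm for 3 min, 1 s intervals.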

[5] = p53 small molecule agonists, cell-based qHTS assay with human liver microsomes (AID 1963577);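 note: p53 response element beta-lactamase reporter cells with liver microsomes plus NADPH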
Method in brief: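 Steps: plate p53RE-bla cells, incubate 5 h at 37 C; add compound in DMSO; add microsomes (0.5 mg/mL final) and NADPH (0.5 mg/mL final); incubate 16 h at 37 C; add LiveBLAzer, 2 h RT; read fluorescence.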

[6] = p53 small molecule agonists, cell-based qHTS assay with rat liver microsomes (AID 1963578)
Method in brief: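 Metabolic activation is supplied by rat liver microsomes with NADPH (each 0.5 mg/mL final). p53RE-bla cells incubate with compound 16 h at 37 C; reporter activity is measured by LiveBLAzer fluorescence.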

[7] = p53 small molecule agonists, cell-based qHTS assay with human liver microsomes: qHTS cell viability counter screen (AID 1963579); note: nearly all actives have a fitted effect of over 45% in size
Method in brief: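 After the 460/530 nm beta-lactamase read, CellTiter-Glo was added to the same wells and luminescence measured after 30 min at room temperature, giving viability of p53RE-bla cells treated 16 h with compounds plus microsomes and NADPH.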

[8] = p53 small molecule agonists, cell-based qHTS assay with rat liver microsomes: qHTS cell viability counter screen (AID 1963580); note: nearly all actives have a fitted effect of over 45% in size
Method in brief: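 Luminescent ATP readout (CellTiter-Glo, 30 min at room temperature) reports viability of p53RE-bla HCT-116 cells after 16 h at 37 C with test compounds under metabolic activation by rat liver microsomes and NADPH at 0.5 mg/mL final each.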

[9] = p53 small molecule agonists, cell-based qHTS assay: qHTS cell viability counter screen (AID 1963581); note: nearly all actives have a fitted effect of over 45% in size
Method in brief: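 ATP content measured by luminescence in HCT-116 p53RE-bla cells treated 16 h at 37 C, same wells as the reporter screen.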

[10] = p53 small molecule agonists, cell-based qHTS assay (AID 1963582; active = well fitted activation curve with a large enough effect in the signal ratio in the repeat runs, not every such curve was filed as active; the % refers to the signal ratio)
Method in brief: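 16 h compound exposure (37 C) of p53 response element–bla cells, preceded by 5 h recovery at 37 C/5% CO2; read-out via LiveBLAzer B/G FRET substrate, 2 h RT, fluorescence intensity.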

[11] = cAMP Responsive Elements (CRE) small molecule agonists, cell-based qHTS assay (AID 1963590)
Method in brief: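 HEK 293T cells stably bearing CRE-bla were plated at 2,000 cells per well and rested 18 h. Compounds, positive controls or DMSO were added for 3 h at 37 C. LiveBLAzer B/G substrate was then loaded for 2 h at room temperature.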

[12] = cAMP Responsive Elements (CRE) small molecule antagonists, cell-based qHTS assay (AID 1963591; active = well fitted inhibition curve with a large enough effect in the signal ratio in the repeat runs, not every such curve was filed as active; the % refers to the signal ratio)
Method in brief: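 First, CRE-bla HEK293T cells settled 18 h at 37 C. Next, compound and 0.25 uM final NKH477 were applied for 3 h. Last, LiveBLAzer B/G substrate was loaded for 2 h at room temperature.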

[13] = biological target: Beta-2 adrenergic receptor (Homo sapiens) (UniProt P07550); assay: Adrenergic beta2 receptor (ADRB2) small molecule antagonists, cell-based qHTS assay (AID 1963592); note: nearly all actives have a fitted effect of over 50% in size; note: potency is the fitted concentration of half-maximal effect
Method in brief: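 Assay format: CHO-ADRB2 cells, 18-20hr seeding at 37C/5% CO2, then compound plus 1nM isoproterenol agonist mix for 0.5hr RT. Homogeneous time-resolved fluorescence cAMP detection after 1hr, expressed as 665/615 nm ratio.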

[14] = biological target: Beta-2 adrenergic receptor (Homo sapiens) (UniProt P07550); assay: Adrenergic beta2 receptor (ADRB2) small molecule agonists, cell-based qHTS assay (AID 1963593);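 note: CHO cells stably overexpressing human ADRB2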
Method in brief: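 CHO cells stably over-expressing ADRB2 were plated overnight at 37C, then dosed with compounds plus a stimulation mix containing 100uM IBMX and 25uM Ro-20-1724 for 0.5hr at room temperature. cAMP was measured by HTRF competition, 1hr.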

[15] = biological target: D(2) dopamine receptor (Homo sapiens) (UniProt P14416); assay: Dopamine D2 receptor (DRD2) small molecule agonists, cell-based qHTS assay (AID 1963594); note: nearly all actives have a fitted effect of over 35% in size
Method in brief: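 HEK293 cells stably expressing DRD2 were cultured 24 h at 37 C, then given Ro20-1724 (0.1 mM final) and compounds for 10 min at room temperature. NKH477 (200nM) was then added for 30 min. cAMP was read by HTRF.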

[16] = biological target: D(2) dopamine receptor (Homo sapiens) (UniProt P14416); assay: Dopamine D2 receptor (DRD2) small molecule antagonists, cell-based qHTS assay (AID 1963595; active = well fitted inhibition curve with a large enough effect in the signal ratio in the repeat runs, with a control signal flat; the % refers to the signal ratio)
Method in brief: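 Human DRD2 antagonist qHTS measuring cAMP by HTRF. The cells are exposed to compound for 10 min, then to NKH477 (200 nM) and quinpirole (12 nM) for 30 min at RT, with Ro20-1724 (0.1 mM) present throughout.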

[17] = biological target: 5-hydroxytryptamine receptor 2A (Homo sapiens) (UniProt P28223); assay: 5-hydroxytryptamine receptor 2A (HTR2A) small molecule antagonists, cell-based qHTS assay (AID 1963586); note: nearly all actives have a fitted effect of over 45% in size
Method in brief: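 CHO cells stably expressing human HTR2A were plated for 18 h at 37 C, then loaded with calcium dye for 1 h. Compounds were preincubated 5 min at room temperature before DOI (4 nM solution) was added. Kinetic fluorescence was read for 3 min.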

[18] = biological target: 5-hydroxytryptamine receptor 2A (Homo sapiens) (UniProt P28223); assay: 5-hydroxytryptamine receptor 2A (HTR2A) small molecule agonists, cell-based qHTS assay (AID 1963587); note: nearly all actives have a fitted effect of over 30% in size
Method in brief: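 HTR2A-CHO cells, plated 18 h at 37 C/5% CO2, dye-loaded 1 h at 37 C; compounds in DMSO added by pin tool (agonist mode). Intracellular calcium flux read as kinetic fluorescence on FDSS over 2 min at 1 s intervals.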

[19] = biological target: Muscarinic acetylcholine receptor M1 (Homo sapiens) (UniProt P11229); assay: Cholinergic receptor muscarinic 1 (CHRM1) small molecule antagonists, cell-based qHTS assay (AID 1963588); note: nearly all actives have a fitted effect of over 40% in size
Method in brief: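 Compounds were tested at 15 concentrations in three independent runs. Dye-loaded CHRM1-CHO cells were exposed 5 min at room temperature before stimulation by acetylcholine added at 50nM. Intracellular calcium was read kinetically on FDSS for 3 min.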

[20] = biological target: Muscarinic acetylcholine receptor M1 (Homo sapiens) (UniProt P11229); assay: Cholinergic receptor muscarinic 1 (CHRM1) small molecule agonists, cell-based qHTS assay (AID 1963589); note: nearly all actives have a fitted effect of over 35% in size
Method in brief: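 Homogeneous fluorescence calcium flux, agonist mode. Human M1-expressing CHO cells; compound dosed at 15 concentrations, three independent runs; signal sampled every 1 sec.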

Sequence of 5-hydroxytryptamine receptor 2A (Homo sapiens) (P28223 whole entry, looked up): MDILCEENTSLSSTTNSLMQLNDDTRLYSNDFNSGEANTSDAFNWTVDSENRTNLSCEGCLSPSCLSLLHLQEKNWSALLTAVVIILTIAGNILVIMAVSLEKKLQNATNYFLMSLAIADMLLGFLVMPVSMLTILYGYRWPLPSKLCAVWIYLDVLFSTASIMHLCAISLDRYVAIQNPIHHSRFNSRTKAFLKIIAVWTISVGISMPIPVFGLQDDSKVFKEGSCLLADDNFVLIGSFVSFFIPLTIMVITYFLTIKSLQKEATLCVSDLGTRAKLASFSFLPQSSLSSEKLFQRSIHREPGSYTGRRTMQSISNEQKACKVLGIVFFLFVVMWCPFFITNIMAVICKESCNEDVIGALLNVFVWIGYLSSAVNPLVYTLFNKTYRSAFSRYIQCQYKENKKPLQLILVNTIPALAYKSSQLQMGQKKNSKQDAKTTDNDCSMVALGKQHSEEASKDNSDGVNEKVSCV
Sequence of KiSS-1 receptor (Homo sapiens) (Q969F8 whole entry, looked up): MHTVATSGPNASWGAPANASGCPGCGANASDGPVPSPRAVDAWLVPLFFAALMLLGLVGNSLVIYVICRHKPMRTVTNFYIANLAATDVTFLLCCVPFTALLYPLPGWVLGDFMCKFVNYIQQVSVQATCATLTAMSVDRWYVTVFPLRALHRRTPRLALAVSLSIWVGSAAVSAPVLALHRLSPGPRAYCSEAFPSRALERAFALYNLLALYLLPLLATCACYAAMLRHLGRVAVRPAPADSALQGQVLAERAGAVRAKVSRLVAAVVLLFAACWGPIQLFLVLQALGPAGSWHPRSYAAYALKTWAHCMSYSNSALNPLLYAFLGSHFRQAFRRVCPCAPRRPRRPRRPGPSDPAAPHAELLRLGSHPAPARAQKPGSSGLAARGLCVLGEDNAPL
Sequence of D(2) dopamine receptor (Homo sapiens) (P14416 whole entry, looked up): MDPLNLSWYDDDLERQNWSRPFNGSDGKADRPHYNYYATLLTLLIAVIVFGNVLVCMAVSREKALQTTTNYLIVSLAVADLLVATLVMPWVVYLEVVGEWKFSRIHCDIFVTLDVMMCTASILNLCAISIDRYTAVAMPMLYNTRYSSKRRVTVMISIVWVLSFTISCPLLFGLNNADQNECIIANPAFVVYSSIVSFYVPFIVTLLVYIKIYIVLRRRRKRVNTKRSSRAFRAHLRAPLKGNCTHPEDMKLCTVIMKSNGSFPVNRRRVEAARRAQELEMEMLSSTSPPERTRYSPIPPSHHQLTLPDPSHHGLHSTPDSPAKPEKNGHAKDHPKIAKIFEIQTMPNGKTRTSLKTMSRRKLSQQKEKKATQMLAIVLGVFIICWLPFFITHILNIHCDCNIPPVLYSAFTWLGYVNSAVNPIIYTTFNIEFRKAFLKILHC
Sequence of Gonadotropin-releasing hormone receptor (Homo sapiens) (P30968 whole entry, looked up): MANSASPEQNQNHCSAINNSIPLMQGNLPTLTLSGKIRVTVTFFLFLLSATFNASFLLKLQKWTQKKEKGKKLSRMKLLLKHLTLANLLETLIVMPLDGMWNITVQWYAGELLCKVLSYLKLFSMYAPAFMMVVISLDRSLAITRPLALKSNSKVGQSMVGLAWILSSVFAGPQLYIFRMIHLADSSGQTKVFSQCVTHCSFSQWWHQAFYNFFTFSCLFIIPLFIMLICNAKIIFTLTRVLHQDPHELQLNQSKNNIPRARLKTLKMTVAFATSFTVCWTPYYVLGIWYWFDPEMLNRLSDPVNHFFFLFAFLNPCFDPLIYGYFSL
Sequence of Beta-2 adrenergic receptor (Homo sapiens) (P07550 whole entry, looked up): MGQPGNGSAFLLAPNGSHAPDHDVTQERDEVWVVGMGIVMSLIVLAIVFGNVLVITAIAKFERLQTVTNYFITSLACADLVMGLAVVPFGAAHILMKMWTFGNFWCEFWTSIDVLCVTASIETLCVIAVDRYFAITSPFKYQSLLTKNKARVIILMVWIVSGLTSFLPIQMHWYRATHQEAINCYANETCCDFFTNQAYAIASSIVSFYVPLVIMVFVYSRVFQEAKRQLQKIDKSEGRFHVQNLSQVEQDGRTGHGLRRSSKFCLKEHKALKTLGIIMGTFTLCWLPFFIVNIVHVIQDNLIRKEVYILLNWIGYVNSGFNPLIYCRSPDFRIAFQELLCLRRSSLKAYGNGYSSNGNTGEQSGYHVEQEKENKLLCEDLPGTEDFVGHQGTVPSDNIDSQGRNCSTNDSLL
Sequence of Muscarinic acetylcholine receptor M1 (Homo sapiens) (P11229 whole entry, looked up): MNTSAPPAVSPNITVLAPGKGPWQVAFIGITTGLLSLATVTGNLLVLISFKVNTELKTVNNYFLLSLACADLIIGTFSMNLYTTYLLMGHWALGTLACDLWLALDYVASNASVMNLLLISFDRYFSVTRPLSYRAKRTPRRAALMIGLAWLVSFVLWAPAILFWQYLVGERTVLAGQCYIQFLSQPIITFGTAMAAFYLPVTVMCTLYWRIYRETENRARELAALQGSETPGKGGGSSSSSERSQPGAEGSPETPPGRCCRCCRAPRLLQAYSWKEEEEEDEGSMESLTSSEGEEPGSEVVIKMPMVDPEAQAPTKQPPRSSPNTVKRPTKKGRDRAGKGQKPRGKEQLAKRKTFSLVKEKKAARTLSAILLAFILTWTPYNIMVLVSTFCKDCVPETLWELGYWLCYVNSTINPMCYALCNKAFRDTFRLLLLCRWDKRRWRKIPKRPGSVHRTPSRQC

SMILES	Potency [1]	Potency [2]	Potency [3]	Potency [4]	Potency [5]	Potency [6]	Potency [7]	Potency [8]	Potency [9]	Potency [10]	Potency [11]	Potency [12]	Potency [13]	Potency [14]	Potency [15]	Potency [16]	Potency [17]	Potency [18]	Potency [19]	Potency [20]
CNNCc1ccc(C(=O)NC(C)C)cc1	inactive	inactive	inactive	inactive	inactive	inactive	inactive	inactive	inactive	inactive	inactive	inactive	inactive	inactive	inactive	inactive				
O=C1C(N(CO)C(=O)NCO)N(CO)C(=O)N1CO (stereo not given)	inactive	inactive	inactive	inactive	inactive	inactive		inactive	inactive	inactive	inactive	inactive	inactive	inactive	inactive	inactive	inactive	inactive	inactive	inactive
OCC1CCCO1 (stereo not given)	inactive	inactive	inactive	inactive	inactive	inactive		inactive	inactive	inactive	inactive	inactive			inactive	inactive	inactive		inactive	inactive
NC(=O)NC(N)=O	inactive	inactive	inactive	inactive		inactive	inactive	inactive	inactive	inactive	inactive	inactive	inactive		inactive	inactive	inactive	inactive	inactive	inactive
COc1cc(O)c(C(=O)c2ccccc2)cc1S(=O)(=O)O	inactive	inactive		inactive			inactive	inactive	inactive		inactive	inactive	inactive	inactive	inactive		inactive	inactive	inactive	inactive
CCCCC(CC)CO (stereo not given)	inactive	inactive		inactive	inactive	inactive		inactive	inactive	inactive		inactive	inactive	inactive	inactive	inactive	inactive	inactive	inactive	inactive
C[C@]12CC[C@@H]3c4ccc(O)cc4CC[C@H]3[C@@H]1CC[C@H]2O	inactive	inactive	inactive	inactive	inactive	inactive		inactive	inactive		inactive	inactive	inactive	inactive		inactive				
CS(=O)(=O)OCCCCOS(C)(=O)=O	inactive	inactive		inactive	inactive	inactive	inactive	inactive	inactive	inactive	inactive	inactive	inactive	inactive	inactive	inactive				
CCn1c2ccccc2c2cc(N)ccc21	inactive	inactive		inactive		inactive	inactive	inactive	inactive	inactive	inactive	inactive	67.9 µM (active) and inactive	inactive	inactive	inactive	inactive	inactive		inactive
O=C(O)CCCC(=O)O	inactive	inactive	inactive	inactive		inactive	inactive	inactive	inactive	inactive	inactive	inactive	inactive	inactive	inactive	inactive	inactive	inactive	inactive	
NS(=O)(=O)c1cc(C(=O)O)c(NCc2ccco2)cc1Cl	inactive	inactive	inactive	inactive							inactive	inactive	inactive	inactive	inactive	inactive				
CC(=O)CC(c1ccccc1)c1c(O)c2ccccc2oc1=O (stereo not given)	inactive	inactive	inactive	inactive			inactive	inactive	inactive		inactive	inactive	inactive	inactive	inactive	inactive				
O=c1c(O)c(-c2ccc(O)c(O)c2)oc2cc(O)cc(O)c12	inactive	inactive		inactive	inactive	inactive	inactive	inactive	inactive					inactive	inactive	inactive	inactive	inactive	inactive	
CN(C)C		inactive	inactive	inactive	inactive	inactive	inactive	inactive	inactive	inactive	inactive	inactive	inactive	inactive	inactive	inactive	inactive	inactive	inactive	inactive
